The source made the active and inactive calls. Rule for the calls: active = hit-call score of the fitted dose curve at least 0.9, where 1 is the maximum; inactive = score below 0.9.
Each compound was assayed on TTR (gene 7276) (assay: CCTE_GLTED_hTTR_0.125uM: CCTE's human Transthyretin (hTTR) Inhibition Assay, with 0.125uM TTR, Great Lakes Toxicology and Ecology Division (GLTED) Lab (AID 2284431);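 note: hits lower the fluorescence signal relative to DMSO baseline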).
Procedure, shortened: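 Cell-free displacement of ANSA probe from 0.125uM TTR after 2 h incubation with chemical. Fluorescence read at 380 nm excitation/475 nm emission; loss of signal relative to DMSO indicates T4-site displacement.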

Row | SMILES | AC50
1 | c1ccc(N=Nc2ccccc2)cc1 | 28 µM (active)
2 | CCC(C)c1ccc(O)cc1 (stereo unspecified) | 4.66 µM (active)
3 | CS(=O)(=O)NC(=O)c1cc(Oc2ccc(C(F)(F)F)cc2Cl)ccc1[N+](=O)[O-] | 6.19 µM (active)
4 | CCNS(=O)(=O)C(F)(F)C(F)(F)C(F)(F)C(F)(F)C(F)(F)C(F)(F)C(F)(F)C(F)(F)F | 1.05 µM (active)
5 | Nc1cc(Cl)cc(C(=O)O)c1Cl | 8.24 µM (active)
6 | Nc1ccc(Oc2ccc(N)cc2)cc1 | 17.7 µM (active)
7 | [Cl-].[Cl-].[Hg+2] | 6.05 µM (active)
8 | Cc1cc(N=Nc2ccccc2C)ccc1N | 0.0179 µM (active)
9 | Nc1ccc(N=Nc2ccccc2)cc1 | 0.593 µM (active)
10 | Brc1ccc(Oc2ccccc2)cc1 | 50 µM (active)
11 | c1ccc(NNc2ccccc2)cc1 | 33.3 µM (active)
